An excerpt weighted towards active compounds, which were near 19% of everything screened.
HT1080 IDH1KD tx: kills HT-1080 cells with IDH1 knockdown | HT-1080 IDH1 knockdown viability, ATP luminescence, 48 h | Potency, µM (doses to about 46.1 µM), for the others: top-dose activity, negative = toxicity, hits mostly cytotoxic | 360,000 tested, 2% active | AID 686971;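 note: potency is the fitted concentration of half-maximal effect; 0% = DMSO wells and -100% = cell-free medium wells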
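After a 2 h attachment period, IDH1KD HT-1080 cells took pin-transferred compound for 48 h at 37 °C; ATP-based luminescence after 10 min room-temperature reagent incubation reported viability.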
TDP1 cell CPT: DT40-hTDP1 cell growth loss with CPT. chicken DT40 Tdp1-/-;hTDP1 cells + 20 nM CPT, ATP luminescence, 48 h. Potency, µM (titrated, usually from 46.2 µM), without a hit: top-dose activity change, negative = growth inhibition, most hits filed as inhibitors. 420,000 tested, 12% active. AID 686979; note: potency is the fitted concentration of half-maximal effect; nearly all actives have a fitted effect of over 55% in size
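Cell growth measured by CellTiter-Glo luminescence after a minimum 48 h, 37 C compound exposure with 20 nM CPT in Tdp1-knockout DT40 cells stably expressing hTDP1, seeded 400/well; qHTS titration format.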
IL-1B inflam inh: inflammasome signaling inhibition, IL-1 beta readout; THP-1 LPS/ATP IL-1B secretion, AlphaLISA, 16 h; active compounds read low; activity change, % at 57.5 µM; 360,000 tested, 4.7% active; in the data active = activity change below about -50%; inconclusive = mostly about -30% to -49%
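THP-1 cells pretreated 1 hr with compounds (up to 57.5 uM final), then stimulated with LPS (250 ng/mL final) plus ATP (1.25 mM final); secreted IL-1B measured by AlphaLISA after 16 hr, decreased signal indicating inhibition.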
HT1080NT lethal: kills 2HG-producing HT-1080-NT fibrosarcoma cells; HT-1080-NT fibrosarcoma viability, CellTiter-Glo ATP luminescence, 48 h; Potency, µM (titrated, usually from 46.1 µM), for inactives: at the highest dose activity, negative = less viability, usual class: cytotoxic; 360,000 tested, 1.6% active; AID 686970;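 note: NT is the 2HG producing partner of a matched IDH1 knockdown line; potency is the fitted concentration of half-maximal effect; 0% = DMSO-treated cells and -100% = media-only wells without cells; nearly all actives have a fitted effect of over 55% in size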
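Viability of the 2HG-overproducing fibrosarcoma line after 48 hours of compound exposure at 37 degrees C was determined by luminescence with CellTiter-Glo, and concentration-effect curves were then fitted and categorized.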
ELG1 DNA repair: ELG1-dependent DNA repair inhibition; HEK293T ELG1-luciferase reporter, luminescence, 16 h; DNA damage induced by 5-fluorouridine; Potency, µM (series often up to 46.1 µM), for the others: at the top dose activity change, negative = inhibition, hits mostly inhibitors; 330,000 tested, 2.3% active; AID 504467; note: potency is the fitted concentration of half-maximal effect; nearly all actives have a fitted effect of over 55% in size
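HEK293T cells expressing luciferase-tagged ELG1 (2,000/well) received 5-Fluorouridine plus compound or DMSO for 16 hr at 37 °C. Luciferase was read by ONE-Glo luminescence after 30 min at room temperature.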
DT40 TDP1 no CPT: qHTS for Inhibitors of human tyrosyl-DNA phosphodiesterase 1 (TDP1): qHTS in cells in absence of CPT | DT40 Tdp1-/- hTDP1 cells, no CPT, ATP luminescence, 48 h | 420,000 tested, 15% active | Potency, µM (series often up to 46.2 µM), for inactives: at the top dose activity change, negative = growth inhibition, most hits filed as inhibitors; note: potency is the fitted concentration of half-maximal effect; nearly all actives have a fitted effect of over 55% in size
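Camptothecin absent (DMSO only). Human TDP1-complemented DT40 knockout cells, 400 cells/well, 37 °C for minimum 48 hr; ATP measured via CellTiter-Glo, 30 min dark incubation, luminescence.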
* marks the source's active call; other numbers are inactive results; i = inactive; ? = inconclusive; . = no result given; ! = a repeat was not active. Unless noted, calls come from the whole dose curve; as a rule, active = well fitted curve in the direction sought with a large enough effect; inconclusive = small, poorly fitted or top-dose-only effect, or another doubt; inactive = no such curve, though single readings can be large; an effect the other way counts as inactive or inconclusive. Unless noted, % is set by controls: 0 for no effect and ±100 for the full control effect.

SMILES | HT1080 IDH1KD tx | TDP1 cell CPT | IL-1B inflam inh | HT1080NT lethal | ELG1 DNA repair | DT40 TDP1 no CPT
CCOC(=O)CSc1nc2ccc(NC(C)=O)cc2s1 | 16% | -1% | -7 | 13% | 2% | -16%
Cc1ccc(-c2csc3ncnc(Oc4cccc5ccc(C)nc45)c23)cc1 | -6% | ? | 10 | 0% | 12% | 21µM*
COc1ccc(-c2cn3c(C)c(C(=O)N4CCN(c5ccccc5F)CC4)sc3n2)cc1 | -10% | 23µM* | 53 | -25% | ? | 18µM*
Cc1sc2c(c1C)c(=O)n(CCc1ccccc1)c(=O)n2Cc1ccc(F)cc1 | . | ? | . | . | . | 18µM*
COc1ccc2cnn(CCOc3cc(C)ccc3C(C)C)c(=O)c2c1OC | -17% | 16µM* | 21 | -5% | ? | 16µM*
CCc1cccc(C)c1Nc1c(-c2ccccc2)nc2sccn12 | . | ? | . | . | . | 18µM*
Cc1ccccc1C(=O)Nc1nnc(-c2ccncc2)o1 | -3% | -28% | 0 | 0% | -14% | ?
CCCn1c2ccccc2c2cnn(CC(=O)NCCOC)c(=O)c21 | 9% | -19% | -3 | 7% | 15% | -15%
CCN(C(=O)CSc1nnc(-c2ccc(OC)cc2)n1C(C)C)C1CCS(=O)(=O)C1 (stereo not given) | 18% | -2% | 14 | 11% | 7% | 2%
CCn1c(SCC(=O)c2c[nH]c3ccccc23)nnc1-c1cccs1 | ? | ? | 35 | ? | -18% | 5.8µM*
Cc1ccccc1Cc1c(C)nc2nc(SCC(=O)N(C)c3ccccc3)nn2c1C | . | 23µM* | . | . | . | ?
COc1ccc(-n2nc3c(N4CCC(C(=O)NC5CCCCC5)CC4)nnc(C)c3c2C)cc1 | -2% | 13µM*! | 25 | -1% | 0% | 15µM*!
CCc1ccc(CNC(=O)C2CCCN(S(=O)(=O)c3ccc4c(ccn4C)c3)C2)cc1 (stereo not given) | . | 21µM* | . | . | . | 15µM*
COc1ccc(-c2nnn3c2nc(N2CCCC(C)C2)c2ccccc23)cc1 (stereo not given) | . | ? | . | . | . | 29µM*
CCC(C)(C)n1nnnc1CN(Cc1cccs1)Cc1cc2cc(OC)ccc2[nH]c1=O | 0% | ? | -9 | 0% | 0% | ?
CCOc1ccc(N(C(=O)CNC(=O)c2ccco2)C(C(=O)NC2CCCC2)c2cccnc2)cc1 (stereo not given) | -2% | -10% | 15 | -11% | 6% | -16%
Cc1nn(C)cc1S(=O)(=O)NCc1ccccc1Cl | 22% | 20% | 1 | 15% | 7% | 14%
Cc1ccc([N+](=O)[O-])cc1S(=O)(=O)Nc1ccc(-c2ccc(N3CCCC3)nn2)cc1 | -26% | -29% | -1 | -9% | ? | -28%
Cc1cccc(-c2noc(CN(C(=O)CCc3ccccc3)C(C)C)n2)c1 | -14% | 29µM* | -15 | -22% | -4% | ?
CCc1ccc(C2c3[nH]c4ccccc4c3CCN2C(=O)c2cc[n+]([O-])cc2)cc1 (stereo not given) | ? | 26µM* | 13 | ? | -7% | 16µM*
CCc1ccc(CNC(=O)C(CC)n2ccc3cc(S(=O)(=O)N4CCCCC4)ccc32)cc1 (stereo not given) | . | ? | . | . | . | 23µM*
O=C(NC1CCCCC1)N1CCN(C(c2ccccc2)c2ccccc2)CC1 | -1% | 10µM* | -15 | -7% | ? | 16µM*
O=C(NCc1ccccc1)c1cccc(COc2ccccc2Cl)c1 | -22% | -15% | -63* | -19% | ? | -24%
CCOC(=O)C(C)OC(=O)C1=C(C)NC(=O)NC1c1ccc2c(c1)OCO2 (stereo not given) | 0% | 3.7µM* | 50 | 6% | -2% | 4.1µM*
CC(C)(C)C1CCc2c(sc3nc(-c4cc5cc(Cl)ccc5oc4=O)[nH]c(=O)c23)C1 (stereo not given) | . | 0% | . | . | . | 12%
SMILES | HT1080 IDH1KD tx | TDP1 cell CPT | IL-1B inflam inh | HT1080NT lethal | ELG1 DNA repair | DT40 TDP1 no CPT
O=C(NC1CCCCC1)C(c1ccncc1)N(Cc1ccccc1)C(=O)c1ccc(-c2ccccc2)[nH]1 (stereo not given) | ? | 16µM* | -28 | ? | -30% | ?
Cc1cc(-c2ccccc2)nnc1NCCN1CCOCC1 | -4% | 1% | 18 | 17% | 9% | -5%
CCC(C)(CC(=O)Nc1nccs1)c1ccccc1 (stereo not given) | -9% | -9% | 46 | -4% | -3% | ?
[O-][N+](=Cc1c(Cl)cccc1Cl)CC1(O)CCCCC1 | 5% | -24% | 3 | -4% | . | -30%
COc1ccc2c(c1)CC(C(=O)N1CCC(C(N)=O)CC1)CO2 (stereo not given) | . | -9% | . | . | . | -15%
O=C(Nc1nnc(C2=COCCO2)o1)c1ccc([N+](=O)[O-])cc1 | -24% | ? | i | -4% | -1% | ?
Clc1nssc1=Nc1ccccc1 | 0% | 16µM* | -29 | -3% | ? | 15µM*
CCOC(=O)C1(CCOc2ccccc2)CCN(Cc2ccc(O)cc2)CC1 | -13% | ? | 0 | -16% | ? | ?
Cc1ccc(C(=O)Nc2cccc3ccccc23)o1 | 13% | ? | -5 | 12% | . | ?
Cc1cc[n+](CC(=O)c2ccccc2)c2ccccc12 | -1% | 12% | 26 | -10% | -7% | -10%
CC(=O)N1CC2(CC(c3ccccc3F)=NO2)CN1c1ccc(Cl)cc1 (stereo not given) | 3% | ? | -15 | 8% | . | ?
CC(=O)N/N=C/c1ccc([N+](=O)[O-])o1 | . | ? | . | . | . | 21µM*
COc1cccc(/C=N/n2c(N)c(S(=O)(=O)c3cccs3)c3nc4ccccc4nc32)c1OC | 7% | 7.3µM* | 101 | 7% | ? | 5.8µM*
COc1cc(SC)ccc1C(=O)Nc1ccccn1 | 8% | -12% | -19 | -2% | ? | -29%
COc1ccc(CNC(=O)CCc2c(C)nn(-c3ccc(N4CCOCC4)nn3)c2C)cc1 | . | -20% | . | . | . | -12%
CC(C)c1ccc2occ(CC(=O)Nc3cccc(C(F)(F)F)c3)c2c1 | . | ? | . | . | . | 29µM*
CCOC(=O)C1CCC(CN(Cc2ccc(Cl)cc2)S(=O)(=O)c2cc(Cl)cc(Cl)c2)CC1 (stereo not given) | . | 21µM* | . | . | . | 10µM*
COC(=O)C1(CC2CC(c3ccc(Cl)cc3)=NO2)CCN(C(=O)OC(C)(C)C)CC1 (stereo not given) | -1% | 26µM* | -1 | 1% | -24% | 21µM*
COc1ccccc1N1CCN(C(=O)c2ccc(Cn3c(=S)[nH]c4cc5c(cc4c3=O)OCO5)cc2)CC1 | 16% | ? | 19 | 13% | -10% | ?
CCOc1ccc(/C=C/C(=O)c2cc(Br)ccc(=O)c2O)cc1 | 23µM* | 4.6µM* | ? | ? | -1% | 3.7µM*
